Results as given in PubChem BioAssay AID588719 (Southern Research Specialized Biocontainment Screening …, 2011).
The whole screen tested about 1,500 compounds, of which about 920 (61%) were called active. So high a share suggests a set chosen from earlier hits. This is one part of the list. Results with a measured potency or affinity are listed apart. Unmarked numbers belong to inactive results. How the calls were made is not given here.

experiment: Vero 76 cell cytotoxicity, dose response, cytotoxicity control for VEEV inhibitor project (AID 588719); conditions: Vero 76 cells viability, cytotoxicity counter-screen; series mostly up to 25 µM; viability: at the top concentration

Row | SMILES | viability [%]
1 | CCOC(=O)c1c(CSC(=N)N)n(-c2ccccc2)c2cc(Br)c(OC(C)=O)cc12 | 81.1
2 | CC(C)=CCN1CCN(Cc2cccc3nccnc23)CC1CCO (stereo not drawn) | 96.6
3 | Cc1ccc(/C([O-])=C(/C(=S)Nc2ccc(SC(F)F)cc2)[n+]2ccccc2)cc1[N+](=O)[O-] | 80.7
4 | Cc1ccc(/C=N/NC(=O)C[n+]2ccccc2)s1 | 96
5 | Cc1ccc(NC(=O)NCc2ccc3[nH]c(C)cc3c2)cc1 | 85.9
6 | COc1cc(/C=C/C(=O)c2c(O)ccc3c(C)cc(=O)oc23)ccc1O | 76.5
7 | Cc1ccc(/C=C/c2onc(C)c2S(=O)(=O)N2CCC(C(=O)N3CCN(C)CC3)CC2)cc1 | 72.2
8 | O=C(NC(Cc1c[nH]c2ccccc12)C(=O)Nc1ccc(F)cc1)c1cccs1 (stereo not drawn) | 70.5
9 | S=c1[nH]nc(-c2ccccc2)n1/N=C/c1ccc(-c2ccccc2Cl)o1 | 73.6
10 | Cc1ccc(NC(=O)c2ncn(CCCNCC3CCCCC3)n2)cc1C | 76.9
11 | CCOc1ccccc1NC(=O)c1cc(S(=O)(=O)NCc2ccco2)ccc1F | 80
12 | CN1CCc2cccc3c2[C@H]1Cc1ccc(O)c(O)c1-3 | 93.6
13 | COc1ccc2cc(-c3cc(C(=O)O)c4ccccc4n3)ccc2c1 | 79.3
14 | CCOc1ccc(NC(=O)c2c(NC(=O)CN3CCN(C)CC3)sc3c2CCC3)cc1 | 71.5
15 | CCOc1ccc(NC(=O)Cn2sc3nc(C)cc(C)c3c2=O)cc1 | 82.7
16 | CC(C)CC1c2[nH]c3ccccc3c2CCN1CCCn1cccn1 (stereo not drawn) | 81.5
17 | Nc1ncnn1Cc1ccccc1 | 95.4
18 | CCOC(=O)C1=NN(C(=O)c2ccc(OC)cc2)C(O)(c2ccc(Cl)cc2)C1 (stereo not drawn) | 91.5
19 | CCC(=NN=C(CC)c1ccccc1O)c1ccccc1O | 95
20 | C#CCOc1ccc(C2C3=C(CC(C)(C)CC3=O)N(CC(=O)O)C3=C2C(=O)CC(C)(C)C3)cc1OC | 91.7
21 | O=c1c2cccnc2[nH]c(=S)n1CCCN1CCN(c2ccccc2F)CC1 | 70.8
22 | O=C(NCc1ccccc1)C(=O)Nc1nc(-c2ccccc2)cs1 | 80.5
23 | Cc1cccc(-n2c(O)c(C=Nc3ccccc3-c3n[nH]c(=S)[nH]c3=O)c3ccccc3c2=O)n1 | 102
24 | O=C(CNC(=O)C1COc2ccccc2O1)N/N=C\c1ccc(Cl)cc1 (stereo not drawn) | 89.8
25 | Nc1ccc(C(=O)OCCCc2nc3cc4ccccc4cc3[nH]2)cc1 | 96.1

Row | SMILES | viability [%]
26 | CN(C)CCNc1nc2sc3c(c2c(=O)n1-c1ccccc1)CCCCC3 | 72.7
27 | Cc1ccc(-c2cc(-c3ccco3)c3c(N)c(C(=O)NN)oc3n2)cc1 | 80.4
28 | Cc1cccc(-c2ccc(NC(=O)C3CCN(CC4CC4)CC3)cc2)c1 | 89.7
29 | CCn1ncc(CN2CCC(C(=O)Nc3cccc(-c4cccc(F)c4)c3)CC2)c1C | 80.2
30 | Cc1cccn2c(=O)c3cc(C#N)c(=NC(=O)c4cccs4)n(CC(C)C)c3nc12 | 85.9
31 | COCCNC(=S)NCc1ccc2[nH]c3c(c2c1)CCCC3 | 89.9
32 | Cc1cc2nc3c(=O)[nH]c(=S)[nH]c3nc2cc1NC(=O)C(F)(F)F | 83
33 | Cc1cccnc1CN1CCN(Cc2nc(C(c3ccccc3)c3ccccc3)no2)CC1 | 91.9
34 | CN1CCc2nc(SCc3cccc(Br)c3)c(C#N)cc2C1 | 87.3
35 | COc1ccc2sc(N(CCCN(C)C)C(=O)c3ccc(S(=O)(=O)N(C)Cc4ccccc4)cc3)nc2c1 | 87.9
36 | COc1ccc2sc(N(CCCN(C)C)C(=O)c3ccc(S(=O)(=O)N(C)C4CCCCC4)cc3)nc2c1 | 79.1
37 | O=C(NNC(=O)c1cc2cc(OC(F)(F)F)ccc2[nH]1)c1ccc(Cl)cc1 | 87.9
38 | NNC(=O)c1n[nH]c(=O)c2ccccc12 | 94.6
39 | Cc1cccc(CS(=O)(=O)c2ncc(Cl)c(C(=O)NCc3ccccc3)n2)c1 | 90.3
40 | CCOc1ccc(N2C(=O)CC(Sc3nc4ccc(OCC)cc4s3)C2=O)cc1 (stereo not drawn) | 100
41 | Cc1nc(-c2ccccn2)sc1C(=O)Nc1ccc(Cl)c(Cl)c1 | 75.4
42 | Cc1ccc2nc(-c3ccc(NC(=S)NCC(C)(C)CN(C)C)cc3)sc2c1 | 89.8
43 | CCOc1ccc(Cn2c(=O)sc3ccccc32)cc1 | 83.2
44 | CC12CCC(C(=NO)C1=O)C2(C)C (stereo not drawn) | 109
45 | O=[N+]([O-])c1ccc(CNC2CCCc3ccccc32)cc1 (stereo not drawn) | 88
46 | COCCCNCCCCOc1ccc(OCc2ccccc2)cc1 | 75.8
47 | CN(C)c1ccc(P(=O)(OCc2ccccc2)C(O)c2ccccc2)cc1 (stereo not drawn) | 83
48 | CC(Oc1ccc(F)cc1)C(=O)Nc1ccc2ccccc2c1 (stereo not drawn) | 93.3
49 | CCOc1ccccc1Nc1nnc(SC(C)C(=O)Nc2nc(-c3ccccc3)cs2)s1 (stereo not drawn) | 79.9
50 | Cc1cc(C(=O)OC(C)C(=O)Nc2nc(-c3ccccc3)cs2)c(C)o1 (stereo not drawn) | 88.3

Row | SMILES | viability [%]
51 | CC(Oc1ccccc1F)C(=O)Nc1ccc2ccccc2c1 (stereo not drawn) | 87.3
52 | Cc1cccc(-n2nc([N+](=O)[O-])c(=NC3CCN(Cc4ccccc4)CC3)n2O)c1 | 85.3
53 | Cc1ccc(C)c(NC(=S)NCCN(C2CCCCC2)C2CCCC2)c1 | 87.6
54 | COC(=O)Cn1c(=O)c(C(=O)CCl)c(N)n(Cc2ccccc2)c1=O | 82.1
55 | CCOc1ccc(-n2c(=O)c3sccc3n(Cc3cccc([N+](=O)[O-])c3)c2=O)cc1 | 87.9
56 | Cc1ccc(C(=O)C[n+]2ccccc2C)cc1[N+](=O)[O-] | 80.7
57 | Cc1nn(C(C)C(=O)Nc2ccccc2Cl)c(=O)c2nn(-c3ccccc3)c(C)c12 (stereo not drawn) | 83.4
58 | Cc1ccc(S(=O)(=O)N2C[C@@H](C)[C@]3(C2)[C@H](O)[C@H](OC(=O)Nc2cccs2)C[C@H]2C(=O)N(c4ccccc4)C(=O)[C@H]23)cc1 | 71.4
59 | COc1ccc(/C=C2\CCCC3C2=NN(C(=O)CSc2n[nH]c(N)n2)C3c2ccc(OC)cc2)cc1 (stereo not drawn) | 84.7
60 | Cc1ccc2[nH]c(CN3CCC(CO)(CC4CCCCO4)CC3)c(C)c2c1 (stereo not drawn) | 72.8
61 | COc1cc(C(=O)O/N=C2/C=CC(=O)C(C)=C2C)cc(OC)c1OC | 87.6
62 | CC[C@@H](O)C[C@H]1CCC[C@@]2(C[C@@H]3OC(=O)/C=C/[C@@](C)(O)[C@@H](O)[C@H](C)[C@@H](O)[C@H](OC4CCC(N(C)C)C(C)O4)[C@@H](O)[C@](C)(O)CCCCC/C=C/[C@@H]4CC(C)(C)O[C@@]4(O)C[C@H](O2)[C@H]3C)O1 (stereo partly drawn) | 6.04
63 | COc1ccccc1NC(=O)c1cc2ccccc2o/c1=N\O | 77.5
64 | O=C(Cc1cccc2ccccc12)Nc1ccc(Br)cc1C(=O)O | 82.4
65 | COc1ccc(/C=C/C(=O)NC(=S)N2CCN(c3ccccc3OC)CC2)cc1 | 93.5
66 | CCOC(=O)N1CCN(C(=O)CNC2CCCCCCC2)CC1 | 93.7
67 | C=CCN=c1scc(-c2ccccc2)n1/N=C/c1ccccn1 | 62.1
68 | N#C/C(=C/c1ccc(-c2ccc([N+](=O)[O-])cc2)o1)c1nnc(N2CCOCC2)n1-c1ccccc1 | 92
69 | O=C(O)c1ccccc1NC(=O)c1ccccc1Nc1ccccc1 | 84.6
70 | Cc1cccc2c(=O)n(C(=O)c3ccccc3)c(N)nc12 | 75
71 | Cc1ccc2c(c1)c1c3n2CCN(CC(O)CNC(C)C)C3CCC1 (stereo not drawn) | 81.5
72 | Cc1ccc([C@H]2C[C@@H](O)[C@H](n3cc(COC(=O)c4ccccc4)nn3)CN2CC2CCCCC2)cc1 | 75.4
73 | COc1ccc(CN(C)[C@H]2C[C@H]3c4[nH]c5ccccc5c4CCN3C[C@H]2[C@H](C)O)cc1 | 70.5
74 | CC(=O)Nc1ccc(CCNC(=O)c2ccc3ccccc3c2O)cc1 | 86.4
75 | CC(C)Oc1ccccc1-c1cc(C(=O)N/N=C/c2cccnc2)c2ccccc2n1 | 84.6

Row | SMILES | viability [%]
76 | Cc1cc(N/N=C/c2ccc3c(c2)OCO3)nc2ccccc12 | 78.2
77 | CCCc1ccc(-c2cc(C(=O)NCCc3ccc(S(N)(=O)=O)cc3)c3ccccc3n2)cc1 | 85
78 | CCOC(=O)c1ccc(-c2ccc(/C=N/NC(=O)c3cncc(Br)c3)o2)cc1 | 83.8
79 | CN(C)c1nc(OCCOC(=O)COc2ccc(Cl)cc2Cl)nc(N(C)C)n1 | 91.9
80 | COc1ccc(CCNC(=O)c2cc3c(=O)n4cccc(C)c4nc3n(CCCN3CCOCC3)c2=N)cc1 | 88.7
81 | O=C(CCNC(=O)c1ccc(Cl)cc1)NC1CCCc2ccccc21 (stereo not drawn) | 73.9
82 | CCOc1ccccc1N1CCN(Cc2cn[nH]c2-c2ccc(F)cc2)CC1 | 75.2
83 | COc1cccc2sc(N(CCCN(C)C)C(=O)c3ccc(S(=O)(=O)N4CCCc5ccccc54)cc3)nc12 | 72.7
84 | Cc1nc(SCC(=O)Nc2ccccc2Cl)c2c(C)c(C)sc2n1 | 98.1
85 | Cc1ccc(CCNc2ccc3ccccc3c2)cn1 | 88.9
86 | CN(C)CC(O)COc1ccc(C(C)(C)c2ccc(OCC(O)CN(C)C)cc2)cc1 (stereo not drawn) | 75.6
87 | CC(C)Cc1nc2oc3c(NCC(C)O)ncnc3c2c2c1CCCC2 (stereo not drawn) | 91.7
88 | Cc1cc(C(C)(C)C)cc(C)c1CCNC(=O)c1ccc[n+]([O-])c1 | 79.1
89 | CCN(CC(=O)Nc1ccc(NC(C)=O)cc1)C(=O)c1cc2c(s1)CCCC2 | 88.5
90 | CCOC(=O)c1ccccc1NC(=O)CSc1nc2ccccc2c(=O)n1CCCN1CCOCC1 | 76
91 | CCOC(=O)Cn1c(-c2nonc2NC(=O)c2ccccc2F)nc2ccccc21 | 59.9
92 | S=c1[nH]nc(-c2ccccn2)n1/N=C/c1ccc(-c2ccccc2Cl)o1 | 90.6
93 | CCOc1ccc(CCNC(=O)CCc2nc3ccccc3[nH]2)cc1OCC | 96.8
94 | COc1ccc(CCNC(=O)c2cc3c(=O)n4ccccc4nc3n(Cc3ccco3)c2=N)cc1OC | 87.9
95 | COc1ccc([C@H]2C[C@H](n3cc(-c4ccc(F)cc4)nn3)[C@@H](O)CN2C(=O)C2CCCCC2)cc1 | 78.2
96 | Fc1ccc(C2c3[nH]c4ccccc4c3CCN2Cc2cccn2-c2ncccn2)cc1 (stereo not drawn) | 71.8
97 | COc1ccc(C2c3[nH]c4ccccc4c3CCN2Cc2ccoc2)c(F)c1 (stereo not drawn) | 73.6
98 | O=C(CCNC(=O)c1ccc(Br)cc1)NC1CCCc2ccccc21 (stereo not drawn) | 76.6
